Assay outcomes deposited in PubChem by National Center for Advancing Translational Sciences (NCATS).
p53 reactivator: qHTS assay for re-activators of p53 using a Luc reporter | H1299 p53-A138V BP100-luciferase reporter, luminescence, 24 h | AID 504706, 2011 | 320,000 compounds, 0.063% hits | Potency, µM (series often up to 92.2 µM), without a hit: at the top dose activity change, positive = activation, most hits filed as activators; also: potency is read from the fitted curve at half-maximal effect; % of control where 0% means no effect; nearly all actives have a fitted effect of over 45% in size
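p53-null H1299 cells stably carrying temperature-sensitive p53-A138V and a BP100-luciferase reporter were pinned with compounds (4-point, 1:5 series) and held 24 hrs at 37 deg C. Luminescence was read 10 min after detection reagent.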
Mm-Cpn inhibitor: Inhibitors of TCP-1 ring complex (TRiC) of Methanococcus maripaludis (MmCpn): qHTS; purified Mm-Cpn ATPase, ADP Transcreener TR-FRET; AID 504842, 2011; 330,000 compounds, 0.031% hits; Potency, µM (series often up to 76.9 µM), for the others: at the top dose activity, negative = inhibition, most hits filed as inhibitors; also: potency is read from the fitted curve at half-maximal effect; % is scaled to controls: 0 for no effect and ±100 for the full control effect; nearly all actives have a fitted effect of over 80% in size
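Quantitative HTS used 25 nM Mm-CPN and 10 uM ATP in magnesium/KCl Tris buffer, pH 7.4, with 1 mM DTT. Hydrolysis ran 30 min at 37°C; ADP was read by HTRF.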
CCT modulator: High-Throughput Screening for Modulators of Cytosolic Chaperonin Activity; purified chaperonin ATPase assay, HTRF ADP detection, 30 min; activity change, % (test concentration not listed), hits read low; 360,000 compounds, 0.3% hits; in the data active = activity change below about -30%; also: % is scaled to controls: 0 for no effect and ±100 for the full control effect
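We incubate TRiC, 40 or 20 nM final, with library compounds at 76 uM and 10 uM ATP for 30 min at 37 °C. ADP formed is detected with Transcreener HTRF reagents after 30 min at room temperature.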
ASM inhibitor: Inhibitors of Secretory Acid Sphingomyelinase (S-ASM): qHTS | Potency, µM (titrated, usually from 57.5 µM), for the others: top-dose activity change, negative = inhibition, most hits filed as inhibitors | placental ASM, HMU-PC fluorogenic substrate, 60 min | Sphingomyelin phosphodiesterase (Homo sapiens), P17405 | 340,000 compounds, 0.006% hits; also: potency is read from the fitted curve at half-maximal effect
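HMU-PC0 cleavage (9 uM final) by human placental ASM, 60 min at 37 °C following 10 min compound exposure at RT; stopped at pH 10, fluorescence Ex 386/Em 447 nm.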
PINK1 expr mod: A Quantitative High throughput Screen to Identify Chemical Modulators of PINK1 Expression; PINK1 immunofluorescence, high-content cytometry, 24 h; Potency, µM (doses to about 76.6 µM), without a hit: top-dose activation (PINK1 increase), most hits filed as activators; 410,000 compounds, 0.2% hits; AID 624263, 2012; active = well fitted activation curve with a large enough effect; inconclusive = small, poorly fitted or top-dose-only effect; cell line not stated here; also: potency is read from the fitted curve at half-maximal effect; % of control where 0% means no effect; nearly all actives have a fitted effect of over 65% in size
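Readout is PINK1 immunofluorescence, quantified alongside mitochondrial, cell and nuclear markers by laser-scanning microplate cytometry. Cells from a stable line were exposed to compound titrations (5 concentrations) for 24 hours, with CCCP controls.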
12-LOX inh: Primary qHTS assay for inhibitors of human arachidonate 12S-lipoxygenase (ALOX12): Round 2; AID 1671190, 2021; Polyunsaturated fatty acid lipoxygenase ALOX12 (Homo sapiens), P18054; purified 12hLO, xylenol orange hydroperoxide absorbance; Potency, µM (top dose mostly 108 µM), without a hit: at the highest dose activity change, negative = inhibition, actives largely listed as inhibitors; 580,000 compounds, 1.1% hits; also: potency is read from the fitted curve at half-maximal effect; % is scaled to controls: 0 for no effect and ±100 for the full control effect
Target sequence (P18054 whole entry, looked up): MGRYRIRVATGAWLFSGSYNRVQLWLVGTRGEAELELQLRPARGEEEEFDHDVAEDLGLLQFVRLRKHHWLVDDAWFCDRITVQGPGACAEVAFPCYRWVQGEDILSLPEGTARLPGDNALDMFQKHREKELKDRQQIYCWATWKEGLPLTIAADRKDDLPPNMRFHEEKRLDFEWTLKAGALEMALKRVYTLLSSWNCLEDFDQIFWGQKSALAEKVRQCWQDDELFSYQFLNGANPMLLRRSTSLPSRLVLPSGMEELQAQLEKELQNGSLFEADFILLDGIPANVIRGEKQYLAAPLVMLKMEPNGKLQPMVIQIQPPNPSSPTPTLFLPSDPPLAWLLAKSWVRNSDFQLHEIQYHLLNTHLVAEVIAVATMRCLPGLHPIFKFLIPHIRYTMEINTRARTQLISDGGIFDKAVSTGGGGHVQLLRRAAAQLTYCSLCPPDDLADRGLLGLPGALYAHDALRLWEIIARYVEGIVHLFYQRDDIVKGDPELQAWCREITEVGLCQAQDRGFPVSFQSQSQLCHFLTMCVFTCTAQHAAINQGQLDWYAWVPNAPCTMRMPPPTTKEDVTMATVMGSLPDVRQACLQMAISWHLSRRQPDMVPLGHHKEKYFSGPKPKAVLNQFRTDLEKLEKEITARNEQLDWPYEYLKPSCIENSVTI
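Purified human 12hLO (150 nM final) in 25 mM Hepes, 0.01% Triton X-100, pH 7.0 was preincubated 15 min at room temperature with compound. Then 40 uM arachidonic acid was added, 30 min. Hydroperoxide was read by Fe-XO absorbance ratio 573/405 nm.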
* marks the source's active call; other numbers are inactive results; i = inactive; ? = inconclusive; / = not tested or not shown; [ ] = another dose, or the depositor's remark. Hits are enriched below; roughly 1.4% of the tested compounds scored in any of these assays. Unless noted, calls follow the shape of the dose curve; as a rule, active = well fitted curve in the direction sought with a large enough effect; inconclusive = small, poorly fitted or top-dose-only effect, or another doubt; inactive = no such curve, though single readings can be large; an effect the other way counts as inactive or inconclusive.

SMILES	p53 reactivator	Mm-Cpn inhibitor	CCT modulator	ASM inhibitor	PINK1 expr mod	12-LOX inh
Cc1c(Cl)cccc1NC(=O)NC1CCCCC1	10%	1%	-40*	2%	-1%	0%
CCc1nnc(NC(=O)CSc2nccn2-c2ccccc2)s1	-3%	4%	-38*	2%	-2%	?
Cc1ccccc1-c1cn(-c2ccccc2)c(=S)[nH]1	-1%	-1%	-1	0%	1%	?
COc1cccc(-c2csc(/C(C#N)=C/c3ccccc3C(F)(F)F)n2)c1	/	/	/	/	/	11%
C#CCOc1c(Cl)cc(/C=C2/C(=O)ON=C2C)cc1OCC	0%	-1%	1	-2%	0%	45µM*
O=C(Nc1ccccc1C(=O)O)c1cccc(S(=O)(=O)Nc2ccc(Br)cc2)c1	/	1%	1	4%	1%	16µM*
S=C(NCCc1ccccc1)NCCc1ccccc1	?	2%	2	-1%	-2%	50µM*
COc1ccc(C(C)O)cc1CSc1nc2ccccc2s1 (centres undefined)	/	/	/	/	/	2%
CCc1nnc(NC(=O)CCC(=O)N2CCN(Cc3ccccc3)CC2)s1	-2%	0%	-93*	5%	-6%[38.3 µM]	12%
Cc1n[nH]c(=S)n1/N=C/c1ccccc1OCc1ccc(Cl)cc1Cl	13%	-2%	-2	0%	13µM*	5%
COC(=O)COc1ccc(C(=O)OC)cc1	6%	1%	-3	-1%	0%	-4%
O=C(c1ccc(Cl)cc1)N1CC2(CCCN2CC2CC2)Cc2ccccc21 (centres undefined)	/	/	/	/	/	2%[6.33 µM]
CCOC(=O)/C(C#N)=C/c1ccc(-c2ccsc2C(=O)OC)o1	1%	-2%	-2	10%	25µM*	-19%
CN1Cc2ccc(Nc3ccccc3)nc2C(C)(C(=O)NCc2cccs2)C1 (centres undefined)	/	/	/	/	/	1%[176 µM]
CC(C)(C)c1ccc(OCCn2cc(C(=O)C(F)(F)F)c3cc(Br)ccc32)cc1	/	/	/	/	/	6%
O=C1OC2(c3ccc(O)cc3Oc3cc(O)ccc32)c2ccccc21	/	/	/	/	/	-12%[22.9 µM]
Cc1ccc(SCC(=O)Nc2cc([N+](=O)[O-])ccc2O)cc1	8%	3%	0	-6%	16µM*	-3%
COc1ccc(C2(C)NC(=O)N(Cc3nc(-c4cccs4)oc3C)C2=O)cc1OC (centres undefined)	/	/	/	/	/	-28%
Cc1nn2c(CN(C(=O)CN3CCOCC3)c3ccccc3)nnc2c2ccccc12	-9%	-1%	-34*	0%	0%	0%
O=C(NC1CCCCC1)C1CCCN(C(=O)c2ccc3cc[nH]c3c2)C1 (centres undefined)	/	/	/	/	/	-19%
Cc1ccc(Nc2nc(C(N)=O)c(NC(=O)c3ccccc3Br)s2)cc1	/	/	/	/	5%	14µM*
Cc1cc(C(=O)N2CCCC3(CCNCC3)CC2)c2cnn(C(C)C)c2n1	/	/	/	/	/	20µM*
CC1CCCN(C2CCN(Cc3cccc(Cl)c3)CC2)C1 (centres undefined)	/	/	/	/	/	-52%
COc1ccc(NC(=O)Nc2cccc(-c3ccc(N4CCOCC4)nn3)c2)cc1F	/	/	/	/	/	10%
CC(=O)N1CC2(CCN(Cc3ccc(Cl)cc3)C2)Cc2ccccc21 (centres undefined)	/	/	/	/	/	40µM*
SMILES	p53 reactivator	Mm-Cpn inhibitor	CCT modulator	ASM inhibitor	PINK1 expr mod	12-LOX inh
Cc1c(C(=O)Nc2ccc(S(=O)(=O)Nc3ncccn3)cc2)oc2ccc(Cl)cc12	4%	1%	-34*	0%	5%	?
CCOc1cc(CNc2ccc(N3CCCCC3)cc2)cc(Br)c1OCC(=O)NC(C)(C)C	13%	-2%	-1	-4%	14µM*	?
Cc1ccc2nc(N3C(=O)C(O)=C(C(=O)c4ccc(C)o4)C3c3ccco3)sc2c1 (centres undefined)	?	?	-3	18%	?	0.56µM*
Cc1nncn1CCN1C(=O)N(CCc2ccccc2)C2(CCNCC2)C1=O	/	/	/	/	/	-24%
O=C1C(=O)N(CCN2CCOCC2)C(c2cccc(F)c2)/C1=C(\O)c1ccc(Br)cc1 (centres undefined)	/	/	/	/	/	-4%
Cc1nc2ccc(NC(=O)Cc3cccc(C(F)(F)F)c3)cc2s1	/	/	/	/	/	40µM*
CCCCn1c(N)c(N(CC(C)C)C(=O)c2cccc(S(=O)(=O)N3CCCCC3)c2)c(=O)[nH]c1=O	-3%	2%	0	5%	0%	-6%
N#Cc1ccc(NC(=O)Nc2ccc(Oc3ccc(NC(=O)Nc4ccc(C#N)cc4)cc3)cc2)cc1	-2%	-1%	1	-4%	45µM*	?
c1cncc(-c2cc(NCc3cccs3)ncn2)c1	/	/	/	/	3%	40µM*
COc1ccccc1NC(=O)Nc1cccc(NC(C)=O)c1	-1%	1%	0	-1%	3%	5%
CCN1CC=C2C(C#N)=C(N)C(C#N)(C#N)C(CCc3ccccc3)C2C1 (centres undefined)	7%	0%	-4	i	10µM*	0%
Cc1cc2onc([C@H]3CCCN3C(=O)N3CCOCC3)c2cc1C	/	/	/	/	/	9%
CCCOc1ccc(-c2nc(C#N)c(NCCN(C)C)o2)cc1	/	/	/	/	/	-5%
CCCCn1c(-c2cc(Cl)ccc2OC)n[nH]c1=S	/	/	-3	0%	4%[38.3 µM]	?
CCc1cc(CC)n(-c2nc3c(c(=O)n(CC)c(=O)n3C)n2Cc2ccc(OC)cc2)n1	/	/	/	/	/	-32%
COc1ccc(N(CC(=O)Nc2nccs2)S(=O)(=O)c2c(C)[nH]c(=O)[nH]c2=O)cc1	-2%	2%	-37*	0%	1%	-6%
Cc1ccc(C2NC(=O)N(CC(=O)Nc3ccc(Br)cc3F)C3=C2C(=O)OC3)cc1 (centres undefined)	/	/	/	/	/	8.9µM*
COc1ccc(C(=O)NC(=S)Nc2ccc(S(=O)(=O)Nc3cc(C)on3)cc2)cc1OC	12%	0%	-2	-4%	-2%	?
CCc1cc(Cn2nc(-c3ccccc3)cc2C(=O)NCc2cccs2)on1	-10%	1%	-1	-13%	3%	8.9µM*
Cc1ccc(NC(=S)NCCC(c2ccccc2)c2ccccc2)c(C)c1	-4%	4%	-3	-3%	4%	?
O=C1CCC2(CCN(C(=O)c3ccco3)CC2)CN1CC1CCCO1 (centres undefined)	/	/	/	/	/	20%
CCCC1=NN(C(=O)CSCc2ccccc2Cl)C(O)(C(F)(F)F)C1 (centres undefined)	/	/	/	/	/	1%
CCOC(=O)c1ccc2ncc(C(=O)OCC)c(NCCCOC(C)=O)c2c1	/	/	/	/	/	44%
O=S(=O)(c1ccc2nc(N3CCN(c4ccccc4)CC3)ccc2c1)N1CCCC1	/	/	/	/	/	3.5µM*
O=C(O)CN1C(=O)/C(=C/c2ccc(N3CCCCC3)o2)SC1=S	-3%	-3%	0	9%	1%	?
CC(Cn1cccn1)NC(=O)c1ccc2c(c1)OCO2 (centres undefined)	/	/	/	/	/	-25%
C/C=C/C=C\C(=O)Nc1cccc(C2=NOC3(C2)C[C@@H](C(N)=O)N(C(=O)c2cc([N+](=O)[O-])cc([N+](=O)[O-])c2C)C3)c1 (some centres undefined)	4%	0%	-1	-12%	0%	16µM*
